Values joined by “and” are separate entries in the source; they are usually repeats but may differ in a detail not shown here. Equal values may be shown once. Records with an inconclusive call do not appear. A call without a number means that no potency is given here. Some structures have more than one record in an assay (separate samples or runs), and their calls can disagree. Active and inactive are the calls of the source. Unless noted, the call rests on the fitted dose curve; in most records, active means well fitted curve in the direction sought with a large enough effect in the repeat runs; inconclusive means weak or mixed curves; inactive means no such curve, though single readings can be large; an effect the other way counts as inactive or inconclusive.
Columns and labels:
[1] = A CellTox Green Cytotoxicity Assay to monitor cytotoxicity in HEK293 cells - 32 hour (AID 1224881); further: nearly all actives have a fitted effect of over 40% in size; further: potency means the concentration at half of the fitted maximal effect
Outline: (§1)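 Fluorescence intensity, read at 0, 8, 16, 24, 32 and 40 h of compound treatment, reflected dye binding to DNA of dead HEK293 cells; compounds (23 nL, DMSO) were added 5 h after plating cells with reagent.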

[2] = A CellTox Green Cytotoxicity Assay to monitor cytotoxicity in HepG2 cells - 0 hour (AID 1224882); further: nearly all actives have a fitted effect of over 35% in size
Outline: (§2)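 Using 1536-well format, dye-containing HepG2 suspension was seeded, allowed 5 h at 37 C/5% CO2, dosed by pintool with compounds, positive and negative controls, and imaged for fluorescence across 40 h.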

[3] = A CellTox Green Cytotoxicity Assay to monitor cytotoxicity in HEK293 cells - 8 hour (AID 1224884); further: nearly all actives have a fitted effect of over 35% in size; further: potency means the concentration at half of the fitted maximal effect
Outline: as §1

[4] = qHTS RealTime-Glo MT Cell Viability Assay in HEK293 cells - 24 hour (AID 1224886); further: nearly all actives have a fitted effect of over 50% in size; further: potency means the concentration at half of the fitted maximal effect
Outline: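 Luminescence generated by NanoLuc from substrate produced by living HEK293 cells served as the viability signal. Each value reflects the reading at its stated time point during continuous 40 h compound exposure at 37 C.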

[5] = qHTS RealTime-Glo MT Cell Viability Assay in HEK293 cells - 8 hour (AID 1224887); further: nearly all actives have a fitted effect of over 50% in size; further: potency means the concentration at half of the fitted maximal effect
Outline: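 Viable HEK293 cells reduce a cell-permeant prosubstrate; the product diffuses out and is consumed by NanoLuc in the medium to give light. Compounds went in after a 5 h incubation and plates were read over the treatment course.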

[6] = qHTS RealTime-Glo MT Cell Viability Assay in HepG2 cells - 0 hour (AID 1224889); further: nearly all actives have a fitted effect of over 50% in size
Outline: (§3)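 Tox21 10K library screened in qHTS format on HepG2 cells carrying RealTime-Glo reagents. Compounds were added after a 5 h preincubation, and the luminescent signal from continuous culture was measured repeatedly during 40 h treatment.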

[7] = A CellTox Green Cytotoxicity Assay to monitor cytotoxicity in HepG2 cells - 8 hour (AID 1224890); further: nearly all actives have a fitted effect of over 45% in size; further: potency means the concentration at half of the fitted maximal effect
Outline: as §2

[8] = qHTS assay to identify small molecule antagonists of the estrogen receptor alpha (ER-alpha) signaling pathway using the BG1 cell line in the presence of 0.1 nM 17-beta-estradiol - cell viability counter screen (AID 1259241); further: nearly all actives have a fitted effect of over 40% in size; further: potency means the concentration at half of the fitted maximal effect
Outline: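 Measures cytotoxicity alongside the ER-alpha antagonist readout: VM7Luc4E2 cells, charcoal-stripped serum, 0.1 nM 17beta-estradiol final, 22 hr compound incubation at 37C, CellTiter-Fluor fluorescence.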

[9] = qHTS assay to identify small molecule antagonists of the androgen receptor (AR) signaling pathway using the MDA cell line in the presence of 0.5 nM R1881 - cell viability counter screen (AID 1259242); further: nearly all actives have a fitted effect of over 45% in size; further: potency means the concentration at half of the fitted maximal effect
Outline: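 Viability of MDA-kb2 cells was multiplexed with the luciferase AR readout; after 16 hr with compounds and R1881 at 0.5 nM final, CellTiter-Fluor fluorescence was recorded.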

[10] = target: Estrogen receptor (Homo sapiens) (UniProt P03372); assay: qHTS assay to identify small molecule antagonists of the estrogen receptor alpha (ER-alpha) signaling pathway using the BG1 cell line in the presence of 0.1 nM 17-beta-estradiol (AID 1259244); further: nearly all actives have a fitted effect of over 50% in size
Outline: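 Estradiol at 0.1 nM (final) stimulates the endogenous ER-alpha of VM7Luc4E2 cells carrying an ERE-driven luciferase; compounds are co-incubated 22 h at 37C and luciferase output quantified by luminescence.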

[11] = qHTS assay to identify small molecule HDAC inhibitors (AID 1259364); further: potency means the concentration at half of the fitted maximal effect;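 further: wild-type HCT-116 cells with endogenous class I/II HDAC activity; nearly all actives have a fitted effect of over 45% in size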
Outline: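 Read-out: luminescence of HDAC-Glo I/II reagent, 30 min RT, reflecting class I/II deacetylase activity in whole HCT-116 cells pre-exposed 2 h to DMSO-dissolved compounds.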

[12] = qHTS assay to identify small molecule HDAC inhibitors - cell viability counter screen (AID 1259365); further: nearly all actives have a fitted effect of over 50% in size; further: potency means the concentration at half of the fitted maximal effect
Outline: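 Following a 2hr exposure of overnight-plated wild-type HCT-116 cells to DMSO-delivered compounds, CellTiter-Glo was added and luminescence recorded after 30min at room temperature.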

[13] = qHTS assay to identify small molecule agonists of the sonic hedgehog signaling (Shh) pathway - cell viability counter screen (AID 1259366); further: nearly all actives have a fitted effect of over 50% in size; further: potency means the concentration at half of the fitted maximal effect
Outline: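 After a 4hr attachment at 37C, NIH/3T3 cells bearing an integrated Gli1-driven luciferase reporter were dosed with compounds. Treatment lasted 24hr, with the final hour including CellTiter-Fluor for a fluorescence viability measurement.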

[14] = qHTS assay to identify small molecule antagonists of the sonic hedgehog signaling (Shh) pathway - cell viability counter screen (AID 1259367); further: nearly all actives have a fitted effect of over 55% in size; further: potency means the concentration at half of the fitted maximal effect
Outline: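 After a 4 hr settling period, 3T3 Gli1-Luc cells were treated with DMSO-dissolved chemicals and conditioned medium, kept 24 hr at 37C in 5% CO2, and assayed for viability by CellTiter-Fluor fluorescence following 1 hr reagent incubation.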

[15] = A CellTox Green Cytotoxicity Assay to monitor cytotoxicity in HEK293 cells - 16 hour (AID 1224888); further: nearly all actives have a fitted effect of over 35% in size; further: potency means the concentration at half of the fitted maximal effect
Outline: as §1

[16] = target: Androgen receptor (Homo sapiens) (UniProt P10275); assay: qHTS assay to identify small molecule antagonists of the androgen receptor (AR) signaling pathway using the MDA cell line in the presence of 0.5 nM R1881 (AID 1259243); further: nearly all actives have a fitted effect of over 50% in size; further: potency means the concentration at half of the fitted maximal effect
Outline: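 Reporter cells cultured without CO2 receive test chemicals, then 0.5 nM R1881 final; after 16 hr at 37C, ONE-Glo is added and light output recorded.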

[17] = qHTS assay to identify small molecule agonists of the sonic hedgehog signaling (Shh) pathway (AID 1259368; calls by dose curve;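 further: NIH/3T3-derived 3T3Gli1-Luc cells carrying a stable Gli1-driven firefly luciferase reporter; series mostly up to about 92 µM; nearly all actives have a fitted effect of over 15% in size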)
Outline: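 A Gli1 transcriptional response element controlled firefly luciferase in 3T3Gli1-Luc cells. Compounds and a positive control were added 4 hr after plating, and cells were incubated a further 24 hr at 37 C before luminescence detection.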

[18] = A CellTox Green Cytotoxicity Assay to monitor cytotoxicity in HepG2 cells - 32 hour (AID 1224883); further: nearly all actives have a fitted effect of over 50% in size; further: potency means the concentration at half of the fitted maximal effect
Outline: as §2

[19] = qHTS assay to identify small molecule phospholipidosis (PLD) inducers (AID 1259344; active means well fitted curve in the direction sought with a large enough effect; an effect the other way counts as inactive or inconclusive)
Outline: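 HepG2 cells grown on collagen I take up LipidTOX Red while exposed to compound for 24 h; after fixation they are imaged at 20x and pit metrics are extracted.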

[20] = qHTS RealTime-Glo MT Cell Viability Assay in HepG2 cells - 16 hour (AID 1224885); further: nearly all actives have a fitted effect of over 50% in size; further: potency means the concentration at half of the fitted maximal effect
Outline: as §3

Sequence of Androgen receptor (Homo sapiens) (P10275 whole entry, looked up): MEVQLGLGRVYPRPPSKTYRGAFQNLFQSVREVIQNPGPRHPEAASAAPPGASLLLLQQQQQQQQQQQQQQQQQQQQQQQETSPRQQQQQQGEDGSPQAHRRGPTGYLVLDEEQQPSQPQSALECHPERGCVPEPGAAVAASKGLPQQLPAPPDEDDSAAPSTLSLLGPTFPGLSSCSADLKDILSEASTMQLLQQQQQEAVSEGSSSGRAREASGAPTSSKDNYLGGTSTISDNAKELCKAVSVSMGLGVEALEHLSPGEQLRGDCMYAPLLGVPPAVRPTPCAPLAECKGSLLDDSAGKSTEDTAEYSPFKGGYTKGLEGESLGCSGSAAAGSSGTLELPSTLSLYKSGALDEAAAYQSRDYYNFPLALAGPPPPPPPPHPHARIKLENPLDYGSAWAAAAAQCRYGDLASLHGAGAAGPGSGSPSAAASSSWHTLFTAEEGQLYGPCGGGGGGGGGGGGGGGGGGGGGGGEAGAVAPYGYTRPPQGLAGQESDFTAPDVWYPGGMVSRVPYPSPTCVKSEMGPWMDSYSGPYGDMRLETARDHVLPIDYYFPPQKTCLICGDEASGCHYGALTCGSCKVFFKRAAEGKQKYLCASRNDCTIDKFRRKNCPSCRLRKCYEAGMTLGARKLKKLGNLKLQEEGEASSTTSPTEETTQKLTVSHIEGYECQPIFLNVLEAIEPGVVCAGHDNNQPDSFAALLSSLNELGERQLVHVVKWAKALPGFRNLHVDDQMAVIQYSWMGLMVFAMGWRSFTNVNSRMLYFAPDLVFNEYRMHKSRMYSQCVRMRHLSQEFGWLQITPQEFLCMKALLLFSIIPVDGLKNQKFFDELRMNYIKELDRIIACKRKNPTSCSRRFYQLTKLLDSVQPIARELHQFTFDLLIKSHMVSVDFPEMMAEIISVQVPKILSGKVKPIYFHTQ
Sequence of Estrogen receptor (Homo sapiens) (P03372 whole entry, looked up): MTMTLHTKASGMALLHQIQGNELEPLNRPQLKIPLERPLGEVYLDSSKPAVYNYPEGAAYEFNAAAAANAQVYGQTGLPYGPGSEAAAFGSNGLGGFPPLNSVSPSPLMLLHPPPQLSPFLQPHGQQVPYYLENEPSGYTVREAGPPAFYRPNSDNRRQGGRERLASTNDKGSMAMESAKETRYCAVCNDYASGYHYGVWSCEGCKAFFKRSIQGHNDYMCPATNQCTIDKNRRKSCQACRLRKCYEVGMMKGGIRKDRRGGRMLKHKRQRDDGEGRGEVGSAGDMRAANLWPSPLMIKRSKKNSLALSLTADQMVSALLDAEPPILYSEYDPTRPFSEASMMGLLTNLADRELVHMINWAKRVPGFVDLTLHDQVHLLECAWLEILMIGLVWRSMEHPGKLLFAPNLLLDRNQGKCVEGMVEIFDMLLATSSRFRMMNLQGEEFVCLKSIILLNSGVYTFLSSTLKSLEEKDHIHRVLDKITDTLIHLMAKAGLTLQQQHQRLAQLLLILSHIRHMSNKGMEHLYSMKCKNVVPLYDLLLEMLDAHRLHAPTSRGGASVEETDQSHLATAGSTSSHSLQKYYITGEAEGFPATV

Structure (SMILES)	Potency [1]	Potency [2]	Potency [3]	Potency [4]	Potency [5]	Potency [6]	Potency [7]	Potency [8]	Potency [9]	Potency [10]	Potency [11]	Potency [12]	Potency [13]	Potency [14]	Potency [15]	Potency [16]	Potency [17]	Potency [18]	Potency [19]	Potency [20]
CCCC/C=C/CCCCO	inactive	inactive	inactive	inactive	inactive	inactive	inactive	inactive	inactive	inactive	inactive	inactive	inactive	inactive	–	–	–	–	–	–
Cc1cc(CCN2CCN(c3nsc4ccccc34)CC2)cc2c1NC(=O)CC2(C)C	49 µM (active)	inactive	–	6.92 µM (active)	21.9 µM (active)	inactive	inactive	34.4 µM (active)	27.3 µM (active)	–	–	inactive	21.7 µM (active)	19.3 µM (active)	49 µM (active)	8.63 µM (active)	inactive	–	–	–
COc1cccc2c1C(=O)c1c(O)c3c(c(O)c1C2=O)C[C@@](O)(C(=O)CO)C[C@@H]3O[C@H]1C[C@H](N)[C@H](O[C@@H]2CCCCO2)[C@H](C)O1	inactive	–	inactive	0.338 µM (active)	inactive	inactive	23.9 µM (active)	13.3 µM (active)	–	inactive	11.9 µM (active)	inactive	11.9 µM (active)	11.9 µM (active)	inactive	2.11 µM (active)	inactive	1.69 µM (active)	inactive	–
N#CSc1ccc(N)c([N+](=O)[O-])c1	inactive	inactive	inactive	49.3 µM (active)	–	inactive	inactive	–	–	–	inactive	inactive	69 µM (active)	30.8 µM (active)	inactive	30.8 µM (active)	inactive	–	–	inactive
CCc1oc2ccccc2c1C(=O)c1cc(Br)c(O)c(Br)c1	–	inactive	inactive	inactive	inactive	inactive	inactive	inactive	inactive	–	inactive	inactive	–	inactive	inactive	–	–	inactive	inactive	inactive
Cc1ccc(O)c2ncccc12	–	inactive	inactive	inactive	inactive	inactive	inactive	inactive	–	–	inactive	inactive	1.33 µM (active)	1.33 µM (active)	inactive	10.6 µM (active)	inactive	8.49 µM (active)	inactive	inactive
CCOc1nc2cccc(C(=O)OC(C)OC(=O)OC3CCCCC3)c2n1Cc1ccc(-c2ccccc2-c2nn[nH]n2)cc1 (stereo unspecified)	30.9 µM (active)	–	–	–	8.7 µM (active)	–	–	inactive	–	–	inactive	–	–	–	–	–	inactive	43.6 µM (active)	–	–
NC(=O)N1C(=O)C(C(=O)c2cc(Cl)cs2)c2cc(F)c(Cl)cc21 (stereo unspecified)	inactive	inactive	inactive	inactive	inactive	–	inactive	–	–	–	inactive	inactive	–	27.3 µM (active)	–	inactive	inactive	–	–	inactive
CCC(CN)=C(c1ccccc1)c1ccccc1	inactive	inactive	inactive	inactive	inactive	inactive	inactive	inactive	inactive	inactive	inactive	inactive	inactive	inactive	–	–	inactive	–	–	inactive
CCCC(C)c1ccccc1O (stereo unspecified)	49 µM (active)	inactive	inactive	inactive	inactive	inactive	–	inactive	–	inactive	inactive	inactive	–	–	–	–	inactive	–	–	inactive
NC(=NCCCCCCN=C(N)/N=C(\N)Nc1ccc(Cl)cc1)/N=C(\N)Nc1ccc(Cl)cc1	19.4 µM (active) [middle of 4 runs]	inactive	35.3 µM (active) and 54.6 µM (active)	10.9 µM (active) [middle of 5 runs]	–	inactive	54.6 µM (active)	inactive	–	–	inactive	44.1 µM (active) and 60.8 µM (active) and inactive	48.1 µM (active) and 24.8 µM (active) and 54.2 µM (active)	60.6 µM (active) and 43 µM (active) and inactive	–	–	inactive	–	inactive	43.4 µM (active) and 31.5 µM (active) and 24.4 µM (active)
CCCCCCCC(=O)[O-].CCCCCCCC(=O)[O-].[Zn+2]	inactive	–	inactive	inactive	inactive	inactive	inactive	inactive	inactive	inactive	inactive	inactive	inactive	inactive	inactive	–	inactive	inactive	–	inactive
Cc1c(C)c2c(c(C)c1OC(=O)CCC(=O)O)CC[C@@](C)(CCC[C@H](C)CCC[C@H](C)CCCC(C)C)O2	inactive	inactive	–	–	inactive	–	inactive	inactive	inactive	–	inactive	inactive	–	inactive	inactive	–	inactive	–	inactive	inactive
O=C(c1ccc(F)cc1)C1CCN(CCn2c(=O)[nH]c3ccccc3c2=O)CC1	inactive	–	inactive	–	9.52 µM (active)	inactive	–	inactive	–	inactive	inactive	inactive	–	inactive	inactive	inactive	inactive	inactive	inactive	inactive
